Assay results reported in the supplement of paper PMC7411054.

Experiments:
Conditions in all cases: treatment time: 24 h
[1] = system: A549-ACTB-RAB5A; assay: phenotypically active (imaging signature differs from DMSO and reproducible) at any of 0.3-9 uM (binary (1 = active, 0 = inactive)); higher = active
Method in brief: (§1)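 Phenotypic activity depended on meeting both a deviation and a reproducibility criterion. The fifteen gene-edited A549, HepG2 and WPMY1 reporter lines were treated at 0.3, 1, 3 or 9 µM for 24 h, four wells each, then imaged live with features normalised to solvent control wells. Deviation required ≥3 of 4 wells past the 95th percentile of control Euclidean distances, and reproducibility a median replicate Pearson correlation above the 95th percentile of non-replicates.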

[2] = system: A549-CANX-COX4; assay: as above
Method in brief: as §1

[3] = system: A549-GM130-SQSTM1; assay: as above
Method in brief: as §1

[4] = system: A549-TP53BP1-CLTA; assay: as above
Method in brief: as §1

[5] = system: A549-TUBA1B-RELA; assay: as above
Method in brief: as §1

[6] = system: HepG2-ACTB-RAB5A; assay: as above
Method in brief: as §1

[7] = system: HepG2-CANX-COX4; assay: as above
Method in brief: as §1

[8] = system: HepG2-GM130-SQSTM1; assay: as above
Method in brief: as §1

[9] = system: HepG2-TP53BP1-CLTA; assay: as above
Method in brief: as §1

[10] = system: HepG2-TUBA1B-RELA; assay: as above
Method in brief: as §1

[11] = system: WPMY1-ACTB-RAB5A; assay: as above
Method in brief: as §1

[12] = system: WPMY1-CANX-COX4; assay: as above
Method in brief: as §1

[13] = system: WPMY1-GM130-SQSTM1; assay: as above
Method in brief: as §1

[14] = system: WPMY1-TP53BP1-CLTA; assay: as above
Method in brief: as §1

[15] = system: WPMY1-TUBA1B-RELA; assay: as above
Method in brief: as §1

[16] = system: A549-ACTB-RAB5A; assay: lowest phenotypically active concentration; higher = less potent
Method in brief: as §1

[17] = system: A549-GM130-SQSTM1; assay: as above
Method in brief: as §1

[18] = system: A549-TUBA1B-RELA; assay: as above
Method in brief: as §1

[19] = system: HepG2-CANX-COX4; assay: as above
Method in brief: as §1

[20] = system: WPMY1-ACTB-RAB5A; assay: as above
Method in brief: as §1

CCN1C[C@]2(COC)CC[C@H](O)[C@]34[C@@H]5C[C@H]6[C@H](OC)[C@@H]5[C@](O)(C[C@@H]6OC)[C@](O)([C@H]13)[C@@H](OC)[C@H]24 [Delsoline]
inactive: phenotypically active [1] 0 | phenotypically active [2] 0 | phenotypically active [3] 0 | phenotypically active [4] 0 | phenotypically active [5] 0 | phenotypically active [6] 0 | phenotypically active [7] 0 | phenotypically active [8] 0 | phenotypically active [9] 0 | phenotypically active [10] 0 | phenotypically active [11] 0 | phenotypically active [12] 0 | phenotypically active [13] 0 | phenotypically active [14] 0 | phenotypically active [15] 0

Oc1ccc2c3c1O[C@H]1[C@@H](O)CC[C@@]4(O)[C@@H](C2)N(CC2CCC2)CC[C@]314 [nalbuphine]
inactive: phenotypically active [1] 0 | phenotypically active [2] 0 | phenotypically active [3] 0 | phenotypically active [4] 0 | phenotypically active [5] 0 | phenotypically active [6] 0 | phenotypically active [7] 0 | phenotypically active [8] 0 | phenotypically active [9] 0 | phenotypically active [10] 0 | phenotypically active [11] 0 | phenotypically active [12] 0 | phenotypically active [13] 0 | phenotypically active [14] 0 | phenotypically active [15] 0

CN1CCc2cc3c(cc2[C@H]1[C@@H]1OC(=O)c2c1ccc1c2OCO1)OCO3 [bicuculine]
inactive: phenotypically active [1] 0 | phenotypically active [2] 0 | phenotypically active [3] 0 | phenotypically active [4] 0 | phenotypically active [5] 0 | phenotypically active [6] 0 | phenotypically active [7] 0 | phenotypically active [8] 0 | phenotypically active [9] 0 | phenotypically active [10] 0 | phenotypically active [11] 0 | phenotypically active [12] 0 | phenotypically active [13] 0 | phenotypically active [14] 0 | phenotypically active [15] 0

CC(C)[N+](C)(CCC(C(N)=O)(c1ccccc1)c1ccccc1)C(C)C [isopropamide-iodide]
inactive: phenotypically active [1] 0 | phenotypically active [2] 0 | phenotypically active [3] 0 | phenotypically active [4] 0 | phenotypically active [5] 0 | phenotypically active [6] 0 | phenotypically active [7] 0 | phenotypically active [8] 0 | phenotypically active [9] 0 | phenotypically active [10] 0 | phenotypically active [11] 0 | phenotypically active [12] 0 | phenotypically active [13] 0 | phenotypically active [14] 0 | phenotypically active [15] 0

C=C[C@]12CN(C)[C@@H]3[C@H]4CO[C@H](C[C@H]41)[C@]1(C(=O)Nc4ccccc41)[C@@H]32 [Gelsemine]
inactive: phenotypically active [1] 0 | phenotypically active [2] 0 | phenotypically active [3] 0 | phenotypically active [4] 0 | phenotypically active [5] 0 | phenotypically active [6] 0 | phenotypically active [7] 0 | phenotypically active [8] 0 | phenotypically active [9] 0 | phenotypically active [10] 0 | phenotypically active [11] 0 | phenotypically active [12] 0 | phenotypically active [13] 0 | phenotypically active [14] 0 | phenotypically active [15] 0

CN1C[C@H](C(=O)N[C@]2(C)O[C@@]3(O)[C@@H]4CCCN4C(=O)[C@H](Cc4ccccc4)N3C2=O)C=C2c3cccc4[nH]cc(c34)C[C@H]21 [ergotamine]
9 µM: lowest phenotypically active concentration [16]
3 µM: lowest phenotypically active concentration [17] | lowest phenotypically active concentration [18] | lowest phenotypically active concentration [19] | lowest phenotypically active concentration [20]
active: phenotypically active [1] 1 | phenotypically active [2] 1 | phenotypically active [3] 1 | phenotypically active [4] 1 | phenotypically active [5] 1 | phenotypically active [6] 1 | phenotypically active [7] 1 | phenotypically active [8] 1 | phenotypically active [9] 1 | phenotypically active [10] 1 | phenotypically active [11] 1 | phenotypically active [12] 1 | phenotypically active [13] 1 | phenotypically active [14] 1 | phenotypically active [15] 1

C/C=C1/C[N+]2(C)CC[C@]34C(=C(C=O)[C@H]1C[C@@H]32)Nc1ccccc14 (stereo not given in full) [Fluorocurarine chloride]
inactive: phenotypically active [1] 0 | phenotypically active [2] 0 | phenotypically active [3] 0 | phenotypically active [4] 0 | phenotypically active [5] 0 | phenotypically active [6] 0 | phenotypically active [7] 0 | phenotypically active [8] 0 | phenotypically active [9] 0 | phenotypically active [10] 0 | phenotypically active [11] 0 | phenotypically active [12] 0 | phenotypically active [13] 0 | phenotypically active [14] 0 | phenotypically active [15] 0

CCn1cnc2c(Nc3cccc(Cl)c3)nc(N[C@H]3CCCC[C@H]3N)nc21
3 µM: lowest phenotypically active concentration [20]
1 µM: lowest phenotypically active concentration [16] | lowest phenotypically active concentration [17] | lowest phenotypically active concentration [18] | lowest phenotypically active concentration [19]
active: phenotypically active [1] 1 | phenotypically active [2] 1 | phenotypically active [3] 1 | phenotypically active [4] 1 | phenotypically active [5] 1 | phenotypically active [6] 1 | phenotypically active [7] 1 | phenotypically active [8] 1 | phenotypically active [9] 1 | phenotypically active [10] 1 | phenotypically active [11] 1 | phenotypically active [12] 1 | phenotypically active [13] 1 | phenotypically active [14] 1 | phenotypically active [15] 1

Fc1ccccc1C1=NCC(=S)N(CC(F)(F)F)c2ccc(Cl)cc21 [quazepam]
inactive: phenotypically active [1] 0 | phenotypically active [2] 0 | phenotypically active [3] 0 | phenotypically active [4] 0 | phenotypically active [5] 0 | phenotypically active [6] 0 | phenotypically active [7] 0 | phenotypically active [8] 0 | phenotypically active [9] 0 | phenotypically active [10] 0 | phenotypically active [11] 0 | phenotypically active [12] 0 | phenotypically active [13] 0 | phenotypically active [14] 0 | phenotypically active [15] 0

CC(C)CC(N(C)C)C1(c2ccc(Cl)cc2)CCC1 (stereo not given) [sibutramine]
inactive: phenotypically active [1] 0 | phenotypically active [2] 0 | phenotypically active [3] 0 | phenotypically active [4] 0 | phenotypically active [5] 0 | phenotypically active [6] 0 | phenotypically active [7] 0 | phenotypically active [8] 0 | phenotypically active [9] 0 | phenotypically active [10] 0 | phenotypically active [11] 0 | phenotypically active [12] 0 | phenotypically active [13] 0 | phenotypically active [14] 0 | phenotypically active [15] 0

COc1cc2c(c(OC)c1OC)-c1ccc(OC)c(=O)cc1[C@@H](NC(C)=O)CC2 [colchicine]
9 µM: lowest phenotypically active concentration [18]
≤ 0.3 µM: lowest phenotypically active concentration [16] | lowest phenotypically active concentration [17] | lowest phenotypically active concentration [19] | lowest phenotypically active concentration [20]
active: phenotypically active [1] 1 | phenotypically active [2] 1 | phenotypically active [3] 1 | phenotypically active [4] 1 | phenotypically active [5] 1 | phenotypically active [6] 1 | phenotypically active [7] 1 | phenotypically active [8] 1 | phenotypically active [9] 1 | phenotypically active [10] 1 | phenotypically active [11] 1 | phenotypically active [12] 1 | phenotypically active [13] 1 | phenotypically active [14] 1 | phenotypically active [15] 1
